Inconclusive results are not listed. Calls of active or inactive are those of the source. Rule for the calls: active = hit-call score of the fitted dose curve at least 0.9, where 1 is the maximum; inconclusive = response in the unintended direction; inactive = score below 0.9.

By AC50 is commonly meant the concentration giving half of the maximal activity seen.

Chain of Luciferin 4-monooxygenase (Photinus pyralis) (P08659 whole entry, looked up): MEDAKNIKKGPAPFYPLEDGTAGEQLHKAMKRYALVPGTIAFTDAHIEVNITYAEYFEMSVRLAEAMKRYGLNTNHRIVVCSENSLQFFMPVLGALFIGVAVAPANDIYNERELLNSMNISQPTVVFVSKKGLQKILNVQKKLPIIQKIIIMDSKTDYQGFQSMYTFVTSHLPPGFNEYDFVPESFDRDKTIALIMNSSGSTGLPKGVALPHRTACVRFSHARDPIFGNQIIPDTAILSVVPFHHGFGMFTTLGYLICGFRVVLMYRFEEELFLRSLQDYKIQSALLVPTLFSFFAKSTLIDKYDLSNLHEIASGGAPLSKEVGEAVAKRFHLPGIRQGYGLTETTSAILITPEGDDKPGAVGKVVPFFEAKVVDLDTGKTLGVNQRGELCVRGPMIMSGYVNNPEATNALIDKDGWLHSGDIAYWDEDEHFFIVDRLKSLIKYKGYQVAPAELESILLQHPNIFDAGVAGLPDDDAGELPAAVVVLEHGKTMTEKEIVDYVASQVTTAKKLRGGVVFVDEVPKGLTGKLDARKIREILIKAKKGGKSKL

The assay has as its target Luciferin 4-monooxygenase (Photinus pyralis) (UniProt P08659). The experiment in a line: CCTE_Simmons_QuantiLum_inhib_2: CCTE's Firefly Luciferase Inhibition Assay, Simmons Lab (AID 2283767).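 For AC50: potency for inhibitors that lower luciferase luminescence relative to DMSO.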 As for the experimental part: CCTE_Simmons_QuantiLum_inhib_2 is a biochemical, single-readout assay that uses purified luciferase enzyme in a cell-free assay.Measurements were taken 0.5 hour after chemical dosing in a 384-well plate.CCTE_Simmons_QuantiLum_inhib_2 is the assay component measured from the CCTE_Simmons_QuantiLum_inhib_2 assay. It is designed to make measurements of enzyme activity, a form of enzyme reporter, as detected with bioluminescence signals by Luciferase-coupled Quantilum levels technology. This is a secondary assay to CCTE_Simmons_AUR_TPO to evaluate nonspecific enzyme inhibition.Data from the assay component CCTE_Simmons_QuantiLum_inhib_2 was analyzed at the endpoint, CCTE_Simmons_QuantiLum_inhib_2, in the positive analysis fitting direction relative to DMSO as the negative control and baseline of activity. Using a type of enzyme reporter, measures of enzyme activity for loss-of-signal activity can be used to understand inhibition of firefly luciferase. This is an assay endpoint to indicate nonspecific protein inhibition for comparison to aeid 1508 for thyroperoxidase inhibition. To generalize the intended target to other relatable targets, this assay endpoint is annotated to the oxidoreductase intended target family, where the subfamily is monooxygenase.
Quanti-Lum recombinant luciferase (Promega; Madison, Wisconsin) was diluted to 76.9 ng/ml with 200mM potassium phosphate buffer supplemented with 1 mg/ml bovine serum albumin and 65ul (5ng recombinant luciferase) per well was dispensed into opaque, white 384-well plates (Greiner, BioExpress) using an automated liquid handler (BioTek MicroFlo) with a plastic 5 ul tubing cassette. Test compounds were administered using the HDRT as described earlier to achieve a 0.5% final DMSO concentration. Microplates were incubated at 37C in the dark for 30min to mimic the AUR-TPO assay conditions. Luciferase detection reagent (25 ul per well; 9.2 mM dithiothreitol, 75uM Coenzyme A, 147uM dATP, 150uM D-luciferin, 8.9 mM Tricine, 297uM (MgCO3)4.Mg(OH)2.5H20, 742uM MgSO4, 27.8uM EDTA, pH 7.8, final assay concentrations) was then added using a BMG Clariostar plate reader equipped with syringe injectors (BMG LabTech; GmbH). Plates were read using a kinetic luminescence protocol (top read) whereby each well was individually injected with luciferase detection reagent immediately prior to measurement. Three biological replicates of technical singles were run for every chemical concentration tested. A titrated range of LUCINH2 served as a positive control on each plate of the luciferase inhibition screening assay. Test chemicals were administered as a titrated series of 8 concentrations from 5 nM up to 87.5 uM [final] for 30 minutes prior to single endpoint detection. Dimethylsulfoxide [DMSO] was used as the vehicle control. Luciferase Inhibitor I [2-(5-(2-Methoxyphenyl)-1,2,4-oxadiazol-3-yl)pyridine] was used as the positive control and was administered as a titrated series of 8 concentrations from 1 nM up to 100 uM [final].
Take `CC1=NN(c2ccc(S(=O)(=O)O)cc2)C(=O)C1N=Nc1ccccc1` (stereo not given): the compound was classed as inactive. On to `CCCCCCCOC(=O)c1ccc(O)cc1`, for which the AC50 is 76.7 µM (active). As for `COc1ccc(C(=O)c2ccccc2)c(O)c1`, the AC50 was 53.6 µM (active). `c1ccc(Nc2cccc3ccccc23)cc1`: the AC50 was 53.8 µM (active).

`CCc1occc(=O)c1O`: the result was inactive. For the compound `CCCCCCOc1ccc(N)cc1`, the AC50 is 28.7 µM (active). For the compound `C/C=C/C=C/CCCCCCCO`, the call was inactive.

`CN(C)c1ccc2nc3ccc(=[N+](C)C)cc-3sc2c1`: the AC50 was 0.676 µM (active). Regarding `CCCCCCCCCCCCc1ccc(O)cc1`, the outcome was inactive. With `CCCCC1C(=O)N(c2ccccc2)N(c2ccccc2)C1=O`, the compound was called inactive. In the case of `O=S(=O)(O)c1ccc(N=Nc2c(O)ccc3ccccc23)cc1`, the AC50 is 24.3 µM (active).

As for `CC(C)c1ccc(O)c(C(C)C)c1`, the call was inactive.

Turning to `CC(CCC(=O)O)(c1ccc(O)cc1)c1ccc(O)cc1`, the compound was classed as inactive.

Take `N#Cc1ccc(C(c2ccc(C#N)cc2)n2cncn2)cc1`: the compound was called inactive. Consider `O=c1c(O)c(-c2ccc(O)cc2O)oc2cc(O)cc(O)c12`, for which the AC50 was 68.3 µM (active). On to `CC(C)(c1ccccc1)c1ccc(Nc2ccc(C(C)(C)c3ccccc3)cc2)cc1`, for which the AC50 was 53.8 µM (active). With `COc1ccc(-c2coc3cc(O)cc(O)c3c2=O)cc1`, the AC50 was 9.08 µM (active). With `COC(=O)c1ccccc1C`, the result was inactive.

For `O=C(O)c1cc(O)c2ccccc2c1O`, the AC50 is 39.9 µM (active). On to `CCCCC/C=C\C/C=C\CCCCCCCC(=O)O`, for which the compound was classed as inactive.

Source of the values: PubChem BioAssay (EPA / NIEHS).
